Results on eight compounds are retold here after PubChem BioAssay (NCI).

The panel holds about 83,000 compounds, 20% with a hit somewhere; the sample as a whole holds those more often.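 In brief: 96-well plates, 48 h treatment, single concentration, percent growth endpoint.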 Unmarked numbers belong to inactive results. Active and inactive are the calls of the source. Rule for the calls: active = growth percent below 10; inactive = the rest.

Some test systems named below: DU-145 prostate; K-562 leukemia; MALME-3M melanoma; MDA-MB-231 breast; SF-268 CNS; SF-295 CNS; SF-539 CNS; UACC-257 melanoma; M14 melanoma; HCT-15 colon; HT29 colon; SNB-75 CNS; SNB-19 CNS; U251 CNS; PC-3 prostate; SK-MEL-5 melanoma; UACC-62 melanoma; LOX IMVI melanoma; SK-MEL-28 melanoma; RXF 393 renal.
Holding throughout (assay): NCI-60 one-dose screen, 48 h (100 = growth as untreated, 0 = no growth, -100 = all killed)
What all share (details): 10 µM unless noted

For the compound `COc1ccc2c(c1)nnn1c3ncccc3c(N=O)c21`, the growth in the test with DU-145 prostate was -56.1% (active); in the test on K-562 leukemia, -75% (active); in the test on MALME-3M melanoma, -8.37% (active); with MDA-MB-231 breast it was -31.2% (active); in the test with SF-268 CNS, -50.4% (active); in the test with SF-295 CNS, 24.2%. The growth is -71.2% (active) in the test on SF-539 CNS; -10% (active) in the test with UACC-257 melanoma; -67.5% (active) in the test on M14 melanoma; -33.2% (active) in the test with HCT-15 colon; -48.8% (active) in the test with HT29 colon; -23.3% (active) with SNB-75 CNS. The growth was -4.29% (active) in the test with SNB-19 CNS; -64.4% (active) in the test with U251 CNS; 9.89% (active) in the test with PC-3 prostate; 36% in the test on SK-MEL-5 melanoma; -76.8% (active) in the test with UACC-62 melanoma; -59.1% (active) with LOX IMVI melanoma. For the same compound, the growth in the test on SK-MEL-28 melanoma was 16.2%.

Turning to `Cc1cc(NCCN(C(C)C)C(C)C)nc(/N=C(\N)Nc2ccc(Cl)c(C(F)(F)F)c2)n1`, the growth with DU-145 prostate is -29.5% (active); in the test on K-562 leukemia it was -100% (active); with MALME-3M melanoma, -74.5% (active); in the test with MDA-MB-231 breast it was -65.1% (active); in the test on SF-268 CNS it was -85% (active); with SF-295 CNS it was -77.8% (active). The growth in the test on SF-539 CNS is -97.8% (active); with UACC-257 melanoma, -95.3% (active); in the test with M14 melanoma, -89.8% (active); in the test with HCT-15 colon it was -56.2% (active); in the test with SNB-75 CNS it was -100% (active); with SNB-19 CNS it was -83.3% (active). The growth with U251 CNS was -84.4% (active); in the test with SK-MEL-5 melanoma, -91.5% (active); in the test with UACC-62 melanoma it was -91.6% (active); in the test with LOX IMVI melanoma it was -70.6% (active); in the test on SK-MEL-28 melanoma, -87.2% (active).

For the compound `Cc1ccc(-c2cc(-c3nnc(SCC(=O)c4ccccc4)o3)c3ccccc3n2)cc1`, the growth with DU-145 prostate was 95.2%; in the test with K-562 leukemia it was 93.2%; in the test on MALME-3M melanoma, 107%; in the test with MDA-MB-231 breast, 117%; in the test on SF-268 CNS it was 88.9%; in the test on SF-295 CNS, 99.1%. Further, the growth is 94.2% in the test with SF-539 CNS; 114% in the test on UACC-257 melanoma; 97.2% in the test on M14 melanoma; 96.3% in the test on HCT-15 colon; 90.1% in the test with HT29 colon; 57.1% with SNB-75 CNS. The growth with SNB-19 CNS was 101%; with U251 CNS it was 98.3%; with PC-3 prostate, 95.5%; in the test on SK-MEL-5 melanoma, 95.3%; in the test with UACC-62 melanoma it was 90.8%; in the test with LOX IMVI melanoma, 92.4%. In the test on SK-MEL-28 melanoma, the growth was 96.6%.

Regarding `CC1=C[S+](c2ccccc2)c2cccc3cc4ccccc4c1c23` (stereo not drawn), the growth in the test with DU-145 prostate is -10.8% (active); in the test with K-562 leukemia, -27.2% (active); with MALME-3M melanoma, -41.2% (active); in the test on MDA-MB-231 breast, -10.4% (active); in the test with SF-268 CNS it was -38.7% (active); with SF-295 CNS it was -0.638% (active). In addition, the growth with SF-539 CNS is -88.2% (active); with UACC-257 melanoma, -88.8% (active); in the test with M14 melanoma it was -64.4% (active); with HCT-15 colon, 7.56% (active); in the test on HT29 colon, 0.469% (active); in the test on SNB-75 CNS, -91.1% (active). Moreover, the growth in the test with SNB-19 CNS was -93.6% (active); with U251 CNS, -81% (active); in the test with PC-3 prostate it was 1.38% (active); in the test on SK-MEL-5 melanoma, -86.7% (active); in the test with UACC-62 melanoma it was -85.2% (active); with LOX IMVI melanoma, 8.36% (active). Further, the growth with SK-MEL-28 melanoma was 11.5%.

For `O=C(c1cc(-c2ccc(Cl)cc2)nc2ccccc12)N1N=C(c2ccccc2)CC1c1cc(-c2ccccc2)nn1-c1ccccc1` (stereo not drawn), the growth in the test with DU-145 prostate is 82.7%; in the test on K-562 leukemia, 63.9%; with MALME-3M melanoma, 86.1%; in the test with MDA-MB-231 breast, 93.3%; with SF-268 CNS, 62.4%; in the test on SF-295 CNS, 64.8%. For the same compound, the growth in the test with SF-539 CNS is 82.1%; in the test on UACC-257 melanoma it was 95.1%; in the test on M14 melanoma it was 65.1%; with HCT-15 colon, 56.7%; with HT29 colon, 98.7%; in the test on SNB-75 CNS it was 69.2%. Besides, the growth with SNB-19 CNS was 77.1%; in the test on U251 CNS it was 63.8%; with PC-3 prostate it was 71.3%; in the test with SK-MEL-5 melanoma, 78.7%; with UACC-62 melanoma, 79.2%; with LOX IMVI melanoma, 57%. Also, in the test with SK-MEL-28 melanoma, the growth was 73.3%.

For the compound `O=C(NOC1OC(CO)C(O)C(O)C1O)Nc1ccccc1` (stereo not drawn), the growth with DU-145 prostate is 108%; with K-562 leukemia, 69%; in the test with MALME-3M melanoma, 94.8%; with MDA-MB-231 breast it was 99.2%; with SF-268 CNS, 85.7%; in the test on SF-295 CNS it was 98.5%. The growth was 103% in the test with SF-539 CNS; 107% with UACC-257 melanoma; 108% in the test on M14 melanoma; 109% with HCT-15 colon; 105% with HT29 colon; 105% in the test with SNB-75 CNS. Besides, the growth was 100% in the test on SNB-19 CNS; 102% in the test on U251 CNS; 93.2% with PC-3 prostate; 104% in the test on SK-MEL-5 melanoma; 93.7% in the test with UACC-62 melanoma; 96.7% with LOX IMVI melanoma. For the same compound, in the test on SK-MEL-28 melanoma, the growth is 117%.

As for `O=C1OC(c2ccc(-c3ccccc3)cc2)=C/C1=C/C=C/c1ccccc1`, the growth in the test on DU-145 prostate is 111%; in the test with K-562 leukemia, 96%; in the test with MALME-3M melanoma, 104%; in the test with MDA-MB-231 breast, 105%; with SF-268 CNS, 90.5%; with SF-295 CNS, 65.6%. The growth in the test with SF-539 CNS was 105%; in the test with UACC-257 melanoma, -13.8% (active); in the test on M14 melanoma, 112%; with HCT-15 colon, 109%; in the test on HT29 colon, 113%; with SNB-75 CNS, 92.4%. Further, the growth in the test on SNB-19 CNS is 99.1%; in the test on U251 CNS, 100%; in the test on PC-3 prostate it was 105%; in the test on SK-MEL-5 melanoma, 106%; in the test with UACC-62 melanoma, 96.8%; in the test on LOX IMVI melanoma, 99.3%. In addition, the growth in the test with SK-MEL-28 melanoma was 103%.

Take `Cc1cn(-c2cc(C(=O)Nc3cccc(-n4ccc5c(NC(=O)c6ccccc6)nccc54)c3)cc(C(F)(F)F)c2)cn1`: the growth in the test on DU-145 prostate is -9.55% (active); with K-562 leukemia it was 4.74% (active); with MALME-3M melanoma, 25.2%; with MDA-MB-231 breast, 4% (active); in the test with RXF 393 renal, -89.8% (active); in the test with SF-268 CNS, 12%. For the same compound, the growth with SF-295 CNS was -12.3% (active); in the test on SF-539 CNS, -12.1% (active); with UACC-257 melanoma, 40.6%; in the test with M14 melanoma, 11.9%; in the test with HCT-15 colon it was 4.61% (active); in the test with SNB-75 CNS, 27.2%. In addition, the growth is 28.9% in the test with SNB-19 CNS; -54.5% (active) in the test with SK-MEL-5 melanoma; 27.1% with UACC-62 melanoma; 5.46% (active) with LOX IMVI melanoma; 33.3% in the test with SK-MEL-28 melanoma.
